{
  "source": "the antibiotic and cytotoxicity screens of Wong et al. (2023)",
  "note": "Among all 39,000 compounds or so, about 3,300 (8.5%) were called active. The entries come from a sample that favours actives as a whole.",
  "data": [
    {"test_system": "HepG2", "assay": "cytotoxicity call (relative viability < 0.9)", "details": "10 µM", "values": [
      {"smiles": "CC(C)NC(=O)N(C)C[C@@H]1Oc2cc(C#Cc3cccc(F)c3)ccc2S(=O)(=O)N([C@H](C)CO)C[C@H]1C", "cytotoxicity call": "inactive"},
      {"smiles": "Cc1ccc(S(=O)(=O)N(C)C[C@H]2Oc3ccc(NC(=O)Cn4cnnn4)cc3CC(=O)N([C@H](C)CO)C[C@H]2C)cc1", "cytotoxicity call": "inactive"},
      {"smiles": "C[C@H]1CN([C@@H](C)CO)C(=O)c2cccc(NS(=O)(=O)c3ccc(F)cc3)c2O[C@H]1CN(C)Cc1ccncc1", "cytotoxicity call": "inactive"},
      {"smiles": "C[C@H]1CN([C@@H](C)CO)C(=O)c2c(c3ccccc3n2C)-c2ccccc2CO[C@@H]1CN(C)C(=O)c1cc(Cl)cc(Cl)c1", "cytotoxicity call": "inactive"},
      {"smiles": "CC(C)OC[C@H]1Cn2c(nc3c2c(=O)n(C)c(=O)n3C)O1", "cytotoxicity call": "inactive"},
      {"smiles": "CC(C)NC(=O)N(C)C[C@H]1Oc2ccc(NS(=O)(=O)c3cccs3)cc2C(=O)N([C@H](C)CO)C[C@H]1C", "cytotoxicity call": "inactive"},
      {"smiles": "Cc1noc(C)c1NC(=O)N(C)C[C@H]1Oc2ccc(NC(=O)NC(C)C)cc2CC(=O)N([C@H](C)CO)C[C@H]1C", "cytotoxicity call": "inactive"},
      {"smiles": "Cc1noc(C)c1NC(=O)Nc1ccc2c(c1)C(=O)N([C@@H](C)CO)C[C@H](C)[C@H](CN(C)CC1CCCCC1)OCCCC[C@@H](C)O2", "cytotoxicity call": "inactive"},
      {"smiles": "C[C@@H]1CN([C@@H](C)CO)C(=O)c2cc(NC(=O)Cn3cnnn3)ccc2O[C@@H]1CN(C)Cc1ccc(C(=O)O)cc1", "cytotoxicity call": "inactive"},
      {"smiles": "C[C@H]1CN([C@@H](C)CO)C(=O)c2cccc(NC(=O)Nc3ccc(F)cc3)c2O[C@H]1CN(C)Cc1ccc(-c2ccccc2)cc1", "cytotoxicity call": "inactive"},
      {"smiles": "COc1ccc(S(=O)(=O)N(C)C[C@H]2Oc3c(NS(=O)(=O)c4cn(C)cn4)cccc3C(=O)N([C@@H](C)CO)C[C@@H]2C)cc1", "cytotoxicity call": "inactive"},
      {"smiles": "C[C@H](CO)N1C[C@H](C)[C@@H](CN(C)C(=O)Nc2cccc3ccccc23)Oc2c(NC(=O)c3nc4ccccc4s3)cccc2C1=O", "cytotoxicity call": "active"},
      {"smiles": "NC(=O)c1ccccc1C(N)=O", "cytotoxicity call": "inactive"},
      {"smiles": "COc1ccc(S(=O)(=O)N(C)C[C@@H]2OCCCC[C@@H](C)Oc3ccc(NC(=O)CCC(F)(F)F)cc3C(=O)N([C@@H](C)CO)C[C@@H]2C)cc1", "cytotoxicity call": "inactive"},
      {"smiles": "Cc1csc2sc(/C=N/Cc3cccs3)c(C)c12", "cytotoxicity call": "active"},
      {"smiles": "Cc1ncc(NC(=O)c2cccc(C(F)(F)F)c2)cc1-c1cnc(OC2CCOCC2)c(N2CCOCC2)c1", "cytotoxicity call": "inactive"},
      {"smiles": "Cc1ccc(S(=O)(=O)N(C)C[C@@H]2Oc3ccc(NC(=O)Cn4cnnn4)cc3C(=O)N([C@H](C)CO)C[C@@H]2C)cc1", "cytotoxicity call": "inactive"},
      {"smiles": "C[C@@H]1CN([C@@H](C)CO)C(=O)c2cccc(NC(=O)Nc3ccc(C(F)(F)F)cc3)c2O[C@@H]1CN(C)C(=O)NC1CCCCC1", "cytotoxicity call": "inactive"},
      {"smiles": "C[C@H](CO)N1C[C@H](C)[C@H](CN(C)S(=O)(=O)c2ccc(Cl)cc2)OCCCC[C@H](C)Oc2ccc(NC(=O)C3CCCCC3)cc2C1=O", "cytotoxicity call": "inactive"},
      {"smiles": "COc1ccccc1S(=O)(=O)N(C)C[C@@H]1Oc2c(NC(=O)Nc3cccc4ccccc34)cccc2C(=O)N([C@@H](C)CO)C[C@H]1C", "cytotoxicity call": "inactive"},
      {"smiles": "C[C@@H]1CCCCO[C@@H](CN(C)C(=O)NC2CCCCC2)[C@H](C)CN([C@@H](C)CO)C(=O)c2cc(NC(=O)Nc3ccc(C(F)(F)F)cc3)ccc2O1", "cytotoxicity call": "inactive"},
      {"smiles": "COc1cc2c(cc1OC)CN(C(=O)[C@H]1[C@@H]3C(=O)O[C@@H](c4ccccc4)[C@@H](c4ccccc4)N3[C@@H](c3ccccc3OCCO)[C@]13C(=O)Nc1ccc(C#CC4(O)CCCCCC4)cc13)CC2", "cytotoxicity call": "inactive"},
      {"smiles": "C[C@@H]1CN([C@@H](C)CO)C(=O)Cc2cc(NC(=O)CCCCCC(=O)Nc3ccccc3N)ccc2O[C@H]1CN(C)S(C)(=O)=O", "cytotoxicity call": "inactive"},
      {"smiles": "C[C@H]1CN(C(=O)CSc2nnc3c4ccccc4n(Cc4cccc(Cl)c4)c3n2)CCN1C(=O)c1ccccc1F", "cytotoxicity call": "inactive"},
      {"smiles": "C[C@H]1CCCCO[C@H](CN(C)C(=O)Nc2ccc(C(F)(F)F)cc2)[C@@H](C)CN([C@@H](C)CO)C(=O)c2cc(NS(=O)(=O)c3ccc(Cl)cc3)ccc2O1", "cytotoxicity call": "inactive"},
      {"smiles": "C[C@@H]1CN([C@@H](C)CO)C(=O)c2cccc(NC(=O)Nc3ccccc3)c2O[C@@H]1CN(C)S(=O)(=O)c1cn(C)cn1", "cytotoxicity call": "inactive"},
      {"smiles": "C[C@@H]1CCCCO[C@@H](CN(C)Cc2ccccc2)[C@H](C)CN([C@@H](C)CO)C(=O)c2cc(NS(=O)(=O)c3ccc(Cl)cc3)ccc2O1", "cytotoxicity call": "inactive"},
      {"smiles": "COc1ccc(S(=O)(=O)N(C)C[C@H]2OCCCC[C@@H](C)Oc3ccc(NC(=O)Nc4ccc(F)cc4)cc3C(=O)N([C@H](C)CO)C[C@@H]2C)cc1", "cytotoxicity call": "active"},
      {"smiles": "COc1ccc2c3c([nH]c2c1)[C@@H](CO)N(C[C@]13CCN(CC1)C(=O)Nc1cccc(c1)F)C(=O)c1ccccc1", "cytotoxicity call": "inactive"},
      {"smiles": "COc1ccc(NC(=O)Nc2ccc3c(c2)C(=O)N([C@@H](C)CO)C[C@H](C)[C@@H](CN(C)S(=O)(=O)c2ccc(C)cc2)OCCCC[C@@H](C)O3)cc1", "cytotoxicity call": "active"},
      {"smiles": "C[C@@H]1CCCCO[C@H](CN(C)C(=O)NC2CCCCC2)[C@H](C)CN([C@H](C)CO)C(=O)c2cc(NC(=O)Nc3ccc(C(F)(F)F)cc3)ccc2O1", "cytotoxicity call": "inactive"},
      {"smiles": "C[C@@H]1CN([C@@H](C)CO)C(=O)c2c(c3ccccc3n2C)-c2ccccc2CO[C@@H]1CN(C)S(=O)(=O)c1ccc(C(F)(F)F)cc1", "cytotoxicity call": "inactive"},
      {"smiles": "CC(C)Oc1ccc(Cl)cc1CN", "cytotoxicity call": "inactive"},
      {"smiles": "COc1ccc(S(=O)(=O)Nc2cccc3c2O[C@H](CN(C)Cc2ccc(Cl)c(Cl)c2)[C@H](C)CN([C@@H](C)CO)C3=O)cc1", "cytotoxicity call": "active"},
      {"smiles": "CNc1ccc(-c2nc(N3CCOCC3)c3sc(CN(C)c4ncc(C(=O)NO)cn4)cc3n2)cn1", "cytotoxicity call": "active"},
      {"smiles": "CC(C)NC(=O)N(C)C[C@@H]1Oc2c(NC(=O)C3CCCCC3)cccc2C(=O)N([C@H](C)CO)C[C@H]1C", "cytotoxicity call": "inactive"},
      {"smiles": "CCOC(=O)[C@H](Cc1c[nH]c2ccccc12)NC(=O)Cn1cc(C(=O)NO)nn1", "cytotoxicity call": "inactive"},
      {"smiles": "C[C@H](O)C#Cc1ccc2c(c1)O[C@H](CN(C)C(=O)c1ccncc1)[C@@H](C)CN([C@H](C)CO)S2(=O)=O", "cytotoxicity call": "inactive"},
      {"smiles": "CC1COC2=C1C(=O)C(=O)c1c2ccc2c1CCCC2(C)C", "note": "(stereo not drawn)", "cytotoxicity call": "active"},
      {"smiles": "C[C@@H]1CCCCO[C@H](CN(C)Cc2ccccc2)[C@@H](C)CN([C@H](C)CO)C(=O)c2cc(NC(=O)Cc3ccccc3)ccc2O1", "cytotoxicity call": "inactive"},
      {"smiles": "COc1cccc(c1)CN1CC[C@]2(CC1)CN([C@H](CO)c1c2c2ccc(cc2n1C)OC)C(=O)Nc1ccc(cc1)F", "cytotoxicity call": "inactive"},
      {"smiles": "O=C(NC(CO)C(O)c1ccc([N+](=O)[O-])cc1)C(Cl)Cl", "note": "(stereo not drawn)", "cytotoxicity call": "active"},
      {"smiles": "CC(C)(C)c1c(C(C)(C)C)c1=O", "cytotoxicity call": "inactive"},
      {"smiles": "C[C@H]1CN([C@@H](C)CO)C(=O)c2cccc(NC(=O)NC3CCCCC3)c2O[C@H]1CN(C)S(=O)(=O)c1cn(C)cn1", "cytotoxicity call": "inactive"},
      {"smiles": "COc1ccccc1S(=O)(=O)N(C)C[C@H]1OCc2cn(nn2)CCCC(=O)N([C@H](C)CO)C[C@@H]1C", "cytotoxicity call": "inactive"},
      {"smiles": "C[C@H]1CN([C@@H](C)CO)C(=O)Cc2cc(NS(C)(=O)=O)ccc2O[C@H]1CN(C)C(=O)Nc1ccccc1", "cytotoxicity call": "inactive"},
      {"smiles": "COc1ccc(S(=O)(=O)N2C[C@H](O)COC[C@@H]3O[C@H](CC(=O)NCc4ccc(Cl)c(Cl)c4)CC[C@H]32)cc1", "cytotoxicity call": "inactive"},
      {"smiles": "C[C@@H]1CN([C@H](C)CO)C(=O)c2cc(NS(=O)(=O)c3cccs3)ccc2O[C@@H]1CN(C)Cc1ccncc1", "cytotoxicity call": "inactive"},
      {"smiles": "C[C@H](CO)N1C[C@H](C)[C@H](CN(C)Cc2ccc(C(F)(F)F)cc2)Oc2ccc(NC(=O)Nc3ccc(F)cc3)cc2CC1=O", "cytotoxicity call": "active"},
      {"smiles": "C[C@H](CO)N1C[C@H](C)[C@@H](CN(C)C(=O)C2CCCCC2)OCCCC[C@H](C)Oc2ccc(NC(=O)Nc3cccc4ccccc34)cc2C1=O", "cytotoxicity call": "inactive"},
      {"smiles": "C[C@H]1CCCCO[C@H](CN(C)Cc2ccc(C(=O)O)cc2)[C@@H](C)CN([C@@H](C)CO)C(=O)c2cc(NS(=O)(=O)c3ccccc3)ccc2O1", "cytotoxicity call": "inactive"},
      {"smiles": "Cc1ccc(S(=O)(=O)Nc2ccc3c(c2)C(=O)N([C@H](C)CO)C[C@H](C)[C@@H](CN(C)S(C)(=O)=O)OCCCC[C@@H](C)O3)cc1", "cytotoxicity call": "inactive"},
      {"smiles": "CCCN(C)C[C@H]1Oc2cc(C#Cc3cccc(OC)c3)ccc2S(=O)(=O)N([C@@H](C)CO)C[C@H]1C", "cytotoxicity call": "inactive"},
      {"smiles": "CCCNC(=O)N1C[C@H]2[C@@H](c3ccccc31)[C@H](CO)N2C(=O)CN1CCOCC1", "cytotoxicity call": "inactive"},
      {"smiles": "CC(=O)N1[C@@H](CO)[C@H](c2ccccc2)[C@@H]1CNC(=O)CN1CCOCC1", "cytotoxicity call": "inactive"},
      {"smiles": "COc1ccc(S(=O)(=O)N(C)C[C@H]2Oc3c(NS(=O)(=O)c4ccc(C)cc4)cccc3C(=O)N([C@@H](C)CO)C[C@@H]2C)cc1", "cytotoxicity call": "inactive"},
      {"smiles": "C[C@H]1CN([C@@H](C)CO)C(=O)c2cccc(NC(=O)Nc3ccc(F)cc3)c2O[C@@H]1CN(C)Cc1ccc(-c2ccccc2)cc1", "cytotoxicity call": "inactive"},
      {"smiles": "O=C([C@H]1CCCCN1)N1CCCC1", "cytotoxicity call": "inactive"},
      {"smiles": "O=C(NCCn1ncc2c(=O)n(Cc3ccccc3)cnc21)c1ccc(S(=O)(=O)N2CCOCC2)cc1", "cytotoxicity call": "inactive"},
      {"smiles": "C[C@@H]1CCCCO[C@@H](CN(C)C(=O)Nc2ccc(C(F)(F)F)cc2)[C@H](C)CN([C@@H](C)CO)C(=O)c2cc(NS(=O)(=O)c3ccc(F)cc3)ccc2O1", "cytotoxicity call": "active"},
      {"smiles": "C[C@H](CO)N1C[C@H](C)[C@@H](CN(C)Cc2ccc(Oc3ccccc3)cc2)Oc2ccc(NC(=O)Cc3ccccc3)cc2CC1=O", "cytotoxicity call": "inactive"},
      {"smiles": "C/C=C/c1ccc(OC)cc1", "cytotoxicity call": "inactive"},
      {"smiles": "Cc1noc(C)c1S(=O)(=O)Nc1ccc2c(c1)CC(=O)N([C@H](C)CO)C[C@H](C)[C@H](CN(C)C(=O)Nc1ccccc1)O2", "cytotoxicity call": "inactive"},
      {"smiles": "CC(C)CC#Cc1ccc2c(c1)O[C@H](CN(C)Cc1cncnc1)[C@@H](C)CN([C@@H](C)CO)S2(=O)=O", "cytotoxicity call": "inactive"},
      {"smiles": "C[C@@H]1CN([C@@H](C)CO)C(=O)c2cc(C#Cc3ccccc3F)cnc2O[C@H]1CN(C)C(=O)Cc1ccncc1", "cytotoxicity call": "inactive"},
      {"smiles": "C[C@H]1CN([C@@H](C)CO)C(=O)c2cc(NC(=O)CCCN(C)C)ccc2O[C@@H]1CN(C)S(=O)(=O)c1ccc(Cl)cc1", "cytotoxicity call": "inactive"},
      {"smiles": "CC(C)NC(=O)N(C)C[C@H]1Oc2ccc(NC(=O)Cc3ccccc3)cc2CC(=O)N([C@H](C)CO)C[C@H]1C", "cytotoxicity call": "inactive"},
      {"smiles": "COc1ccc(-c2c(O)c3c(OC)c4c(cc3oc2=O)OC(C)(C)C=C4)cc1", "cytotoxicity call": "inactive"}
    ]}
  ]
}
